Screens deposited in PubChem BioAssay by National Center for Advancing Translational Sciences (NCATS).
Only a selection was taken, and hits are over-represented in it overall.
Pf Dd2 growth: qHTS Primary assay for Inhibitors of Plasmodium falciparum Dd2 growth in vitro; P. falciparum Dd2 growth, SYBR Green, 72 h; Potency, µM (top dose mostly 28.9 µM), for inactives: at the highest dose activity, negative = inhibition, hits mostly inhibitors; 120,000 tested, 4.3% active; AID 1347417, 2020; active means well fitted inhibition curve with a large enough effect;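 further: plate controls were DMSO vehicle for no effect and reference drug for full effect; nearly all actives have a fitted effect of over 65% in size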
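Infected erythrocytes (Dd2, 0.3% parasitemia, 2.5% hematocrit final) are added to compound in RPMI-1640/Albumax II medium, grown 72 h at 37C in low oxygen, then lysed with saponin/Triton-X containing SYBR Green and read by fluorescence.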
Starred values were filed as active, the others as inactive; i = inactive; [ ] = remark or other dose. Potency means the concentration at half of the fitted maximal effect.

SMILES	Pf Dd2 growth
COCC(=O)N1CCC2(CCN(Cc3cccc(C)n3)CC2)C(CO)C1 (stereo not given)	12%
COc1ccc(-c2cc([C@H]3CN4CC[C@H]3C[C@@H]4CN)n(C)n2)cc1OC	11µM*
COc1ccc(Cn2c(C(=O)O)c(CNCCc3ccco3)c3ccc(C)cc32)cc1	-11%
O=C(Nc1cccc(-c2nc3ccccc3o2)c1)c1cc([N+](=O)[O-])ccc1N1CCOCC1	8.9µM*
Cc1ccc(-n2nc3n(c2=O)CCN(C(=O)c2ccc(F)cc2)C3)cc1	10%
Nc1cccc(-c2cn(C[C@H]3CC4CCN3C[C@@H]4C(=O)Nc3ccccc3)nn2)c1 (stereo not given in full)	7.9µM*
CC(C)Cc1cc(C[C@@H]2C[C@H](NC(=O)C3CCC3)C2(C)C)no1	i
Cc1cc2cc(-c3c(C)noc3C)nc(N3CCCC3)c2o1	-12%[44.1 µM]
COc1ccc(-c2cc([C@H]3CN4CC[C@H]3C[C@@H]4CNS(=O)(=O)c3ccc(NC(C)=O)cc3)n(C)n2)cc1	i
CC[C@H]1CN2CC[C@H]1C[C@@H]2CNS(=O)(=O)c1ccccc1	i
N#C/C(=C/c1ccc(Cl)cc1Cl)c1nc2ccccc2c(=O)[nH]1	26%
COc1ccc(-c2cc([C@H]3CN4CC[C@H]3C[C@@H]4CNC(=O)N3CCOCC3)nc(C)n2)cc1OC	-3%
O=c1[nH]c(=O)n2c(c1-c1ncon1)CCCC2	-7%
CCn1cc(C(=O)N2C[C@H](c3cccc(OC)c3)[C@@H]3[C@H]2C2CCN3CC2)cn1	-12%
CC1(C)[C@H]2CC[C@@H](CNC(=O)c3cccc(Br)c3)[C@@H]1C2	11µM*
COCC1CN(Cc2c[nH]c3ccccc23)CC12CCNCC2 (stereo not given)	6%
CCCOc1ccccc1C(=O)N1CC[C@H](N(C)C)[C@H](CCC(=O)O)C1	-4%
c1ccc(Nc2cc3c(cn2)CN(Cc2cccs2)CCN3)cc1	7.9µM*
O=C(C[C@@H]1O[C@H](CNC(=O)Nc2cccc(F)c2)[C@@H](O)[C@H]1O)NCc1ccc(F)cc1	i
CCc1ccccc1S(=O)(=O)Nc1cccn2nc(C(C)C)nc12	8.9µM*
CCOc1ccccc1NC(=O)N1C[C@@H](F)C[C@H]1C(=O)N1CCc2ccccc2C1	48%
Cc1ncsc1CCC(=O)N1C[C@@H](c2ccccc2)[C@@H]2[C@H]1C1CCN2CC1	2%
Cc1cc(C)n(CCNC(=O)c2ccc3c(c2)[nH]c(=O)n3C2CCC(O)CC2)n1 (stereo not given)	-8%
COCC1(c2nc(-c3ccc(C(N)=O)cc3)nn2-c2ccc(OC)cc2)CC1	1%
COc1ccc(-c2nc3c(c(SC)n2)Cc2c(CO)cnc(C)c2O3)cc1	-9%
SMILES	Pf Dd2 growth
O=C(N1CCC(NS(=O)(=O)c2ccccc2)CC1)N1CC2CC(C1)[C@H]1CCCC(=O)N1C2 (stereo not given in full)	i
Cc1ccn(CC(=O)NCCn2c(C)cnc2C2CC2)n1	i
Cc1cccc(CN2C(=O)CN=C(c3ccccc3)c3ccccc32)c1	-14%
Cc1nc(C2(C)CCN(C(=O)Cc3c(C)noc3C)CC2)no1	35%
COCCOc1ccc2c(n1)CCN(C(=O)NCCC(C)C)C2	-2%
Cc1ccccc1-c1nc(C2CC(=O)N(c3ccc(F)c(Cl)c3)C2)no1 (stereo not given)	67%
CCc1ccc(N2CC(c3noc(-c4ccc(OC)c(F)c4)n3)CC2=O)cc1 (stereo not given)	9%
C=C[C@H]1CN2CC[C@H]1C[C@@H]2CNC(=O)c1ccc(N(C)C)cc1	-5%[44.1 µM]
COc1cccc(-c2nc3c(c(SCC(=O)Nc4cccc(C)c4C)n2)Cc2c(CO)cnc(C)c2O3)c1	52%
COc1cc(NC(=O)Cn2c(C)cc3nc4n(c(=O)c32)CCCCC4)cc(OC)c1	-10%
CC1CCc2c(sc(NC(=O)Cc3ccccc3)c2C(=O)Nc2ccc(Cl)cc2)C1 (stereo not given)	10µM*
CCc1noc(-c2cccn3c(CNC(=O)C(C)c4ccccc4)nnc23)n1 (stereo not given)	i
COCCc1noc(C2Cc3ccccc3N2C(=O)NCC(C)C)n1 (stereo not given)	13%[5.79 µM]
CCOc1cc(=O)n2c(c1C(=O)Nc1ccccc1)CCCC2	27%
CCOc1ccccc1NC(=O)C1CCN(C(=O)c2ncn3c2COC(c2ccc(F)cc2)C3)CC1 (stereo not given)	-15%
CC(C)NC(=O)c1cc2c(Cl)nc3ccccc3c2s1	3%
c1ccc(Nc2cc3c(cn2)CN(CC2CC2)CCN3)cc1	13µM*
CC(=O)Nc1ccc(NC(=O)c2cccc(CN3CCCC(C#N)C3)c2)cc1 (stereo not given)	-10%
O=C(Nc1nc2n(n1)C(c1ccc(F)cc1)C=C(c1ccc(Cl)cc1)N2)c1ccco1 (stereo not given)	8.9µM*
OC[C@H]1CCN(Cc2cn(-c3ccccc3)nc2-c2ccncc2)C[C@@H]1O	-30%
COCC1CN(C(C)=O)CC12CCN(Cc1cccc(OC)c1OC)CC2 (stereo not given)	i
COc1cccc(-c2nc3c(c(SCc4ccccc4Cl)n2)Cc2c(CO)cnc(C)c2O3)c1	2%
Cn1cc(C(=O)N2CCC3(CC2)CN(Cc2ccccc2)CC3CO)cn1 (stereo not given)	8%
CCOCc1nc(C2CCCN(C(=O)Nc3cccc(F)c3C)C2)no1 (stereo not given)	4%
Cc1c(Cl)cccc1-c1ccc(/C=C(\C#N)c2nc3ccccc3[nH]2)o1	i
SMILES	Pf Dd2 growth
Cc1ccc(-c2cc(C(=O)N3CCN(S(=O)(=O)c4ccc(Br)s4)CC3)[nH]n2)cc1C	3%
O=C(O)c1ccc(CN2Cc3[nH]cnc3C[C@H]2c2nc(-c3ccc(F)cc3)no2)cc1	-23%[44.1 µM]
O=C(c1ccccc1Br)N1CC(n2cc(COc3ccc(F)cc3)nn2)C1	11µM*
COc1cccc(CN2C(=O)C3(CCOCC3)CC2c2nnnn2C(C)(C)C)c1OC (stereo not given)	i
CCN1C(C(=O)c2ccccc2)=C(NC(=O)c2ccc(Cl)cc2)c2ccccc2S1(=O)=O	13µM*
CSc1nccc(-c2cc(NCc3cccnc3)nc3[nH]ccc23)n1	10µM*
CN(C)c1ccc(CN2CCC3(CC2)NC(=O)c2ccccc2O3)cc1	i
O=C(NCCc1ccc(Cl)cc1)c1ccc2c(c1)N(Cc1c(F)cccc1Cl)C(=O)CS2	i
O=C1CO[C@H]2CCN(Cc3cccc(OC(F)(F)F)c3)CC[C@@H]2N1Cc1c[nH]c2ccccc12	7.9µM*
CN(C)CC(=O)N1C[C@@H]2CN(c3cc(C4CC4)ncn3)C[C@]2(C(=O)O)C1	-6%
Cc1nc(-c2cccs2)cc([C@H]2CN3CC[C@H]2C[C@@H]3CNC(=O)c2ccccc2)n1	7.9µM*
Cc1cc(NC(=O)N2CCCC(Cn3cnc4cccnc43)C2)ccc1Br (stereo not given)	8.9µM*
COc1cccc(NC(=O)N2CCCC3(C2)Nc2cccnc2NC3=NC2CCCC2)c1 (stereo not given)	-1%[5.79 µM]
CCC(C)NC(=O)C1CCC(CNS(=O)(=O)c2cccc3nsnc23)CC1 (stereo not given)	0.79µM*
O=C(c1ccccc1)N1CCC2(CC1)N=C(c1ccc(Cl)cc1)NO2	i
C#CCN(C)C[C@H]1CN2CC[C@H]1C[C@@H]2CNS(=O)(=O)c1ccccc1	i
Cc1ccc(C2=Nc3ccccc3N(CC(=O)NCc3ccc(F)cc3)C(=O)C2)cc1C	-17%
CN(CCC1CCOCC1)Cc1ccccc1OCC(O)CN1CCSCC1 (stereo not given)	-12%
COCCN1CCCC2(CCN(C(=O)c3ncoc3C3CC3)C2)C1=O (stereo not given)	-7%
COc1ccc2c(c1)nc1n2[C@@H](CN(Cc2nccs2)Cc2nccs2)COC1	-25%[44.1 µM]
